Experimental findings from PubChem BioAssay (NCATS) are described below.

Experiment [1] can be described thus: NS1 protein of Zika virus - qHTS assay to identify small molecule inhibitors in human HEK 293 cells (AID 1347053). Further: nearly all actives have a fitted effect of over 55% in size. Further: potency means the concentration at half of the fitted maximal effect. The method in brief:
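HEK 293 cells pretreated with compound for 1 h, then infected with ZIKV MR766 (MOI 0.5) for 24 h at 37 C. NS1 detected by TR-FRET with two anti-NS1 antibodies; normalized to uninfected (0%) and infected (100%) wells.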
In general terms: In qHTS, concentration-response curves come from the screen itself.

Experiment [2] in a line: qHTS of pediatric cancer cell lines to identify multiple opportunities for drug repurposing: Primary screen for TC32 cells (AID 1347089). Further: nearly all actives have a fitted effect of over 60% in size. Further: potency means the concentration at half of the fitted maximal effect. The method in brief:
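In the primary qHTS, MIPE compounds were tested at 11 concentrations (0.78 nM to 46 µM) and NPC compounds at 8 (0.59 nM to 46 µM) on TC32 cells for 48 h. CellTiter-Glo luminescence gave viability.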

Experiment [3] in a line: qHTS of pediatric cancer cell lines to identify multiple opportunities for drug repurposing: Primary screen for DAOY cells (AID 1347090). Further: nearly all actives have a fitted effect of over 55% in size. Further: potency means the concentration at half of the fitted maximal effect. The method in brief: (§1)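 Viability measured as metabolically active cells via CellTiter-Glo luminescence following 48 hours of compound exposure, 11-point dilutions in confirmatory testing. 500-1,000 cells/well plated 5 hours before dosing; controls were DMSO and 2.3 µM bortezomib.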

Experiment [4] in a line: qHTS of pediatric cancer cell lines to identify multiple opportunities for drug repurposing: Primary screen for A673 cells (AID 1347092). Further: nearly all actives have a fitted effect of over 45% in size. Further: potency means the concentration at half of the fitted maximal effect. The method in brief: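 48 h compound exposure, A673, 500-1,000 cells/well, 37 degrees C/5% CO2. MIPE: 11-point, 0.78 nM-46 µM; NPC: 8-point, 0.59 nM-46 µM (final). Readout CellTiter-Glo luminescence after 15 min RT.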
Experiment [5] can be described thus: qHTS of pediatric cancer cell lines to identify multiple opportunities for drug repurposing: Primary screen for SK-N-MC cells (AID 1347093). Further: potency means the concentration at half of the fitted maximal effect. The method in brief:
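Metabolically active cells were quantified by ATP-dependent luminescence (CellTiter-Glo, 15 min at room temperature) following 48 h treatment. Cells had been plated at 500-1,000 per well and settled for 5 h beforehand.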

Experiment [6] can be described thus: qHTS of pediatric cancer cell lines to identify multiple opportunities for drug repurposing: Primary screen for NB-EBc1 cells (AID 1347095). Further: potency means the concentration at half of the fitted maximal effect. The method in brief:
(§2)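 500-1,000 cells/well; 5 h pre-incubation 37 °C/5% CO2; compound pinned; 48 h; CellTiter-Glo, 15 min RT; luminescence. MIPE 11-pt from 0.78 nM, NPC 8-pt from 0.59 nM final. Bortezomib 2.3 µM final as positive control.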

The nature of experiment [7]: qHTS of pediatric cancer cell lines to identify multiple opportunities for drug repurposing: Primary screen for U-2 OS cells (AID 1347096). Further: nearly all actives have a fitted effect of over 50% in size. The method in brief: (§3)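 Viability after 48 h compound treatment at 37C, 500-1,000 cells/well, read as ATP luminescence with CellTiter-Glo. Primary screens used 11-point (MIPE, 0.78 nM-46 µM) or 8-point (NPC, 0.59 nM-46 µM) final concentrations; follow-up screens used 11-point dilutions.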

A short description of experiment [8]: qHTS of pediatric cancer cell lines to identify multiple opportunities for drug repurposing: Primary screen for SK-N-SH cells (AID 1347098). Further: nearly all actives have a fitted effect of over 65% in size. Further: potency means the concentration at half of the fitted maximal effect. The method in brief: (§4)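 Cells (500-1,000/well) rested 5 h, then received compounds for 48 h; metabolically active cells were measured by CellTiter-Glo luminescence. Final concentrations spanned up to 46 µM (MIPE, 11-point) or 0.59 nM-46 µM (NPC, 8-point) in primary screens, 11-point in follow-ups.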

Experiment [9] can be described thus: qHTS of pediatric cancer cell lines to identify multiple opportunities for drug repurposing: Primary screen for NB1643 cells (AID 1347099). Further: nearly all actives have a fitted effect of over 50% in size. Further: potency means the concentration at half of the fitted maximal effect. The method in brief:
as §2

Experiment [10] can be described thus: qHTS of pediatric cancer cell lines to identify multiple opportunities for drug repurposing: Primary screen for LAN-5 cells (AID 1347100). Further: potency means the concentration at half of the fitted maximal effect. The method in brief: as §3
A short description of experiment [11]: qHTS of pediatric cancer cell lines to identify multiple opportunities for drug repurposing: Primary screen for BT-12 cells (AID 1347101). Further: nearly all actives have a fitted effect of over 25% in size. Further: potency means the concentration at half of the fitted maximal effect. The method in brief: as §4
The nature of experiment [12]: qHTS of pediatric cancer cell lines to identify multiple opportunities for drug repurposing: Primary screen for Rh18 cells (AID 1347102). Further: nearly all actives have a fitted effect of over 65% in size. The method in brief:
as §3

The nature of experiment [13]: qHTS of pediatric cancer cell lines to identify multiple opportunities for drug repurposing: Primary screen for SJ-GBM2 cells (AID 1347091). Further: potency means the concentration at half of the fitted maximal effect. The method in brief:
as §1

Experiment [14] is described as follows: qHTS of pediatric cancer cell lines to identify multiple opportunities for drug repurposing: Primary screen for BT-37 cells (AID 1347094). Further: potency means the concentration at half of the fitted maximal effect. The method in brief:
as §2

Experiment [15] can be described thus: qHTS of pediatric cancer cell lines to identify multiple opportunities for drug repurposing: Primary screen for Saos-2 cells (AID 1347097). Further: nearly all actives have a fitted effect of over 40% in size. Further: potency means the concentration at half of the fitted maximal effect. The method in brief:
as §2

Experiment [16] can be described thus: qHTS of pediatric cancer cell lines to identify multiple opportunities for drug repurposing: Primary screen for OHS-50 cells (AID 1347103). Further: nearly all actives have a fitted effect of over 40% in size. Further: potency means the concentration at half of the fitted maximal effect. The method in brief: as §4

Molecules are shown by their SMILES. Results filed as inconclusive are left out. The source made the active and inactive calls. The call rests on the fitted dose curve; in most records, active means well fitted curve in the direction sought with a large enough effect; inconclusive means small, poorly fitted or top-dose-only effect, or another doubt; inactive means no such curve, though single readings can be large; an effect the other way counts as inactive or inconclusive.

Take `CCN1CCN(c2cc(-c3ccc(F)cc3)c3c(n2)CCCCCC3)CC1`: the Potency entry in experiment [1], in experiment [2], in [3], in [4], in experiment [5] and in experiment [6] was “inactive” each time. For the same compound, the Potency entry in experiment [7], in [8], in experiment [9], in [10], in experiment [11] and in experiment [12] was “inactive” throughout.
With `CCCC(=O)c1cc(O)c(O)cc1O`, the Potency result in [1], in [2], in [3], in experiment [7], in experiment [9] and in experiment [11] was “inactive” each time. Moreover, the Potency in [4] was 12.2 µM (active).
On to `Cc1cc(O)c2c(O)c3c(O)cccc3cc2c1`, for which the Potency entry in [1], in experiment [2], in experiment [13], in experiment [4], in experiment [5] and in [14] was “inactive” in each case. For the same compound, the Potency entry in experiment [6], in [7], in experiment [15], in experiment [8], in [9] and in experiment [10] was “inactive” each time. In addition, the Potency entry in [11], in experiment [12] and in experiment [16] was “inactive” in each case.
As to `CCOC(=O)N1CCC(Nc2ccc(Cl)cc2N)CC1`, the Potency entry in [1], in [2], in experiment [3], in experiment [13] and in [7] was “inactive” throughout. In addition, the Potency is 10.6 µM (active) in [5]; 19.4 µM (active) in experiment [8]; 8.41 µM (active) in [9]; 2.66 µM (active) in experiment [10]; 4.9 µM (active) in [11].
Consider `CCCCC/C=C\C/C=C\CCCCCCCC(=O)NC(C)c1ccccc1` (stereo unspecified), for which the Potency entry in experiment [1], in experiment [2], in experiment [3], in [13], in experiment [6] and in experiment [7] was “inactive” throughout. Besides, the Potency result in experiment [9] and in experiment [12] was “inactive” each time. Moreover, the Potency in [5] is 18.8 µM (active).
Regarding `CCc1cc2cc(OC)c(OC)cc2c(Cc2ccccc2)n1`, the Potency entry in [1], in experiment [2], in [3], in experiment [4], in [5] and in experiment [14] was “inactive” in each case. The Potency entry in experiment [7], in experiment [15], in experiment [9], in experiment [11] and in [12] was “inactive” each time. The Potency in [16] is 21.9 µM (active).
Consider `COc1cc(S(N)(=O)=O)cc(C(=O)O)c1OC`, for which the Potency entry in experiment [1], in experiment [2], in experiment [13], in experiment [4], in experiment [5] and in experiment [14] was “inactive” in each case. The Potency result in experiment [6], in [7], in experiment [15], in [8], in experiment [9] and in [10] was “inactive” each time. The Potency entry in experiment [11], in experiment [12] and in experiment [16] was “inactive” in each case.
With `O=[N+]([O-])c1ccc(O)c2ncccc12`, the Potency in experiment [1] is 6.31 µM (active); in [2] it was 13.3 µM (active); in experiment [3], 2.66 µM (active); in [13], 2.66 µM (active); in experiment [14], 15.5 µM (active); in experiment [6], 2.37 µM (active). Besides, the Potency in experiment [15] was 10.6 µM (active); in [8], 3.44 µM (active); in experiment [9], 1.88 µM (active); in experiment [11], 5.5 µM (active); in [16], 5.5 µM (active).
For `CCOC(=O)C(=O)c1csc(NC=O)n1`, the Potency entry in experiment [1], in [2], in experiment [13], in experiment [4], in [5] and in experiment [14] was “inactive” each time. Further, the Potency result in experiment [6], in experiment [7], in [15], in [8], in experiment [9] and in experiment [10] was “inactive” each time. Also, the Potency entry in [11] and in experiment [12] was “inactive” in each case.
Consider `CC(C)=CCC/C(C)=C/CC/C(C)=C/C(=O)OCC(=O)[C@@]1(O)CC[C@H]2[C@@H]3CCC4=CC(=O)C=C[C@]4(C)[C@H]3[C@@H](O)C[C@@]21C`, for which the Potency entry in experiment [1], in [2], in experiment [4], in experiment [5], in experiment [14] and in experiment [8] was “inactive” in each case. For the same compound, the Potency result in [9] and in [12] was “inactive” each time. The Potency in experiment [13] was 13.3 µM (active); in experiment [6], 21.1 µM (active); in [10], 13.3 µM (active).
